Data reported in PubChem BioAssay AID741 (SRMLSC, 2007).
Results filed as inconclusive are left out. Activity calls are given as the source filed them. No stated cut-off is given here; in the data, active means toxicity enhancement factor above about 0.054; inconclusive means between about 0.00067 and that limit; inactive means weaker than that.

Experiment: reversers of MRP drug resistance, dose response, cell-based (AID 741)
Details: MRP-overexpressing cells, viability with/without cytotoxic drug; slope difference: measured here: slope difference tox minus reversal, stronger effect = higher value; toxicity enhancement factor: stronger effect = higher value; viability: measured here: viability series, compound alone, at 10 µM, stronger effect = lower value

| SMILES | slope difference | toxicity enhancement factor | viability [%] |
| --- | --- | --- | --- |
| Cc1nc(C)c(C)nc1C | -0.412 | -0.004 (inactive) | 98.8 |
| O=C(NCc1ccccn1)c1cn(CCc2ccccc2)nn1 | -0.117 | -0.0012 (inactive) | 97.1 |
| N#Cc1ccc(CSc2nnc(-c3cccs3)n2-c2ccccc2)cc1 | -0.904 | -0.0117 (inactive) | 79 |
| CSc1nnc(-c2cc3ccccc3cc2O)n1C | -0.153 | -0.0016 (inactive) | 101 |
| COc1cc(/C=C/C(=O)CC(=O)/C=C/c2ccc(O)c(OC)c2)ccc1O | -2.01 | -0.0391 (inactive) | 24.1 |
| O=C(O)c1ccccc1O | -0.779 | -0.0072 (inactive) | 100 |
| Cc1cccc2cc(CN(Cc3nnnn3Cc3ccco3)C3CCCC3)c3nnnn3c12 | -1.43 | -0.027 (inactive) | 51.1 |
| COc1ccc(C(=O)Nc2nc3ccccc3[nH]2)cc1OC | -0.0153 | -0.0002 (inactive) | 87.3 |
| CCCCSc1nnc2n(CCc3ccccc3)c(=O)c3c4c(sc3n12)COC(C)(C)C4 | 5.29 | 0.189 (active) | 84.4 |
| Cc1ccc(N2C(N)=C(C#N)C(c3cccnc3)C3=C2CCCC3=O)cc1 (configuration not stated) | 2.44 | 0.0726 (active) | 62.7 |
| CCOC(=O)/C(C#N)=C/c1cc(C)n(-c2ccc(C)cc2)c1C | -0.0151 | -0.0003 (inactive) | 63.7 |
| c1ccc(N2CCN(c3ccccc3)C2c2ccncc2)cc1 | 3.19 | 0.0739 (active) | 82.9 |
| COc1ccc2cc(C(c3nnnn3C(C)(C)C)N3CCc4ccccc4C3)c(=O)[nH]c2c1 (configuration not stated) | -0.322 | -0.0045 (inactive) | 76.3 |
| Cc1nc(N2CCN(C)CC2)c2sc(=S)n(-c3ccccc3)c2n1 | 2.3 | 0.0596 (active) | 64 |
| CCc1cccc2c3c([nH]c12)C(CC)(CC(=O)O)OCC3 (configuration not stated) | -0.174 | -0.0019 (inactive) | 92.5 |
| CC(=O)Nc1ccc(S(=O)(=O)NCCC(=O)NCCc2ccc(F)cc2)cc1 | 0.0009 | 0 (inactive) | 87.3 |
| O=C(Cc1cccs1)N1CCC(c2nc3c(nnn3Cc3ccccc3Cl)c(=O)[nH]2)CC1 | -0.454 | -0.0052 (inactive) | 82.5 |

| SMILES | slope difference | toxicity enhancement factor | viability [%] |
| --- | --- | --- | --- |
| Cc1ccc(-n2ncc3c(N4CCN(c5ccccc5)CC4)ncnc32)c(C)c1 | -1.27 | -0.037 (inactive) | 27.4 |
| COc1ccc2cc([C@H](C)C(=O)O)ccc2c1 | -0.665 | -0.0066 (inactive) | 96.6 |
| CCOC(=O)c1sc(NC(=O)CSc2nnc(-c3ccco3)n2CC)c(C(=O)OCC)c1C | 3.89 | 0.364 (active) | 54.8 |
| COc1ccc(C(c2nnnn2C(C)(C)C)N2CCN(c3nc4ccccc4s3)CC2)cc1OC (configuration not stated) | -1.39 | -0.0199 (inactive) | 71.9 |
| Cn1ccnc1-c1nc2ccccc2[nH]c1=O | -0.138 | -0.0015 (inactive) | 92.3 |
| Cc1ccc(Cn2c(N3CCCCCC3)nc3c2c(=O)[nH]c(=O)n3C)cc1 | -0.91 | -0.0097 (inactive) | 88.2 |
| COCC(C)OC(=O)C(C#N)c1nc2ccccc2nc1N1CCN(Cc2ccccc2)CC1 (configuration not stated) | -0.109 | -0.0013 (inactive) | 89.3 |
| O=C(CSc1nnnn1-c1ccccc1)N1CCc2ccccc21 | -1.04 | -0.0102 (inactive) | 85.8 |
| COC(=O)C(C)Sc1nnc2n(-c3cccc(C)c3)c(=O)c3c4c(sc3n12)CCCC4 (configuration not stated) | 2.9 | 0.061 (active) | 85.9 |
| COc1ccc(NC(=O)C2C3C=CC(C3)C2C(=O)NCc2ccccn2)c(OC)c1 (configuration not stated) | -1.73 | -0.0167 (inactive) | 88.7 |
| N#CC1=C(N)N(c2ccccc2)C2=C(C(=O)CCC2)C1c1ccccc1 (configuration not stated) | 4.41 | 0.144 (active) | 70.1 |
| COc1ccc(N2C(=O)C(Cl)=C(N3CCCC3)C2=O)cc1 | -0.145 | -0.0016 (inactive) | 91.8 |
| O=c1[nH]c2ccc(Br)cc2c(-c2ccccc2)c1N1CCOCC1 | 2.74 | 0.0679 (active) | 74.8 |
| Cc1ccc(-c2nc3ncccn3c2NC2CCCCC2)o1 | 2.81 | 0.0632 (active) | 79.5 |
| Cc1cccc2cc(CN(Cc3nnnn3C3CCCCC3)C3CCCC3)c3nnnn3c12 | 3.91 | 0.117 (active) | 74.2 |
| O=C(CSc1nnc(CN2CCOCC2)n1-c1ccc(Cl)cc1)Nc1cc(Cl)ccc1O | 2.56 | 0.0702 (active) | 67.3 |
| CC(C(=O)O)c1ccc(N2Cc3ccccc3C2=O)cc1 (configuration not stated) | -0.182 | -0.0019 (inactive) | 98.6 |
